Changes are numbered by the printed parent chain.

What all share (assay): PBM; 200 nM protein, PBS
Details in all cases: dsDNA, one strand shown

In one assay the target is T1, VENTX (Homo sapiens, UniProt O95231 78-163).
T1 sequence: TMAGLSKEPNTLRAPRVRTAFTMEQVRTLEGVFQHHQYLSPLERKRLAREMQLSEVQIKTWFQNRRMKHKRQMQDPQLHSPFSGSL

The target in assay [1] is VAX1 (Homo sapiens, UniProt Q5SQQ9 86-172).
Assay [2] addresses VAX1 (Homo sapiens, UniProt Q5SQQ9 86-172, T142I).
In assay [3] the target is VAX1 (Homo sapiens, UniProt Q5SQQ9 86-172, K157R).
Sequence of VAX1 (Homo sapiens, UniProt Q5SQQ9 86-172, K157R) (Q5SQQ9 86-172 K157R): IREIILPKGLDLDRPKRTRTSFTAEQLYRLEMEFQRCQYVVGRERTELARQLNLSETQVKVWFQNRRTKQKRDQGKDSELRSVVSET
Assay [4] addresses HOXB6 (Homo sapiens, UniProt P17509 132-218, K202E).
Assay [5] deals with HOXB6 (Homo sapiens, UniProt P17509 132-218).
Sequence of HOXB6 (Homo sapiens, UniProt P17509 132-218) (P17509 132-218): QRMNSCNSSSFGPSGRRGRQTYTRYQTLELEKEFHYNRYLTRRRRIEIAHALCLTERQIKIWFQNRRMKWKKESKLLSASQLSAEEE
Assay [6] concerns the target HOXA4 (Homo sapiens, UniProt Q00056 201-287, R217L).
Assay [7] deals with CRX (Homo sapiens, UniProt O43186 26-111).
Sequence of CRX (Homo sapiens, UniProt O43186 26-111) (O43186 26-111): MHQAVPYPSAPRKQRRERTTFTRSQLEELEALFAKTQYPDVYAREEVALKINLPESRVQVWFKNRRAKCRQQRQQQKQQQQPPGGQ
A further assay deals with HOXB9 (Homo sapiens, UniProt P17482 171-250, T197M).
Sequence of HOXB9 (P17482 171-250 T197M): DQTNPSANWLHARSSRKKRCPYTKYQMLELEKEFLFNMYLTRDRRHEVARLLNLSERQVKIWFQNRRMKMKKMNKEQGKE
The target of assay [8] is CRX (Homo sapiens, UniProt O43186 26-111, E42D).
Sequence of CRX (Homo sapiens, UniProt O43186 26-111, E42D) (O43186 26-111 E42D): as the sequence (O43186 26-111) above, with E17D counted along it
Assay [9] addresses CRX (Homo sapiens, UniProt O43186 26-111, R41L).
Assay [10] addresses HOXC9 (Homo sapiens, UniProt P31274 178-260, K195R).
Assay [11] addresses HOXC9 (Homo sapiens, UniProt P31274 178-260).
For assay [12], the target named is HOXC9 (Homo sapiens, UniProt P31274 178-260, R193K).
Sequence of HOXC9 (Homo sapiens, UniProt P31274 178-260, R193K) (P31274 178-260 R193K): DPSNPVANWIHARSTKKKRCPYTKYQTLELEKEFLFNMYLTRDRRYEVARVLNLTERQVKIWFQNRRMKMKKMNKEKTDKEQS
Assay [13] addresses HOXC9 (Homo sapiens, UniProt P31274 178-260, R222W).
Assay [14] addresses T2, SIX6 (Homo sapiens, UniProt O95475 114-200, H141N).
T2 sequence: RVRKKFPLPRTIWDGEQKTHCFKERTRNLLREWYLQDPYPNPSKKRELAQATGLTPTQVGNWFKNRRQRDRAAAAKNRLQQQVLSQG

The target in assay [15] is T3, SIX6 (Homo sapiens, UniProt O95475 114-200, T165A).
T3 sequence: T2 sequence with N28H, T52A

The target of assay [16] is T4, SIX6 (Homo sapiens, UniProt O95475 114-200).
T4 sequence: T2 sequence with N28H

Assay [17] concerns the target HOXA4 (Homo sapiens, UniProt Q00056 201-287, W262R).
The target of assay [18] is HOXA4 (Homo sapiens, UniProt Q00056 201-287).
Sequence of HOXA4 (Homo sapiens, UniProt Q00056 201-287) (Q00056 201-287): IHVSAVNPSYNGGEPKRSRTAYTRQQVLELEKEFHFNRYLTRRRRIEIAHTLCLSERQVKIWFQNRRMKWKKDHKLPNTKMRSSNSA

Sequence of HOXA4 (Homo sapiens, UniProt Q00056 201-287, W262R) (Q00056 201-287 W262R): as the sequence (Q00056 201-287) above, with W62R counted along it
Sequence of HOXC9 (Homo sapiens, UniProt P31274 178-260, K195R) (P31274 178-260 K195R): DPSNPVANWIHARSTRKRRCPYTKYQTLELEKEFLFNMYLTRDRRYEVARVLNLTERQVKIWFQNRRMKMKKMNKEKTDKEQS
Sequence of VAX1 (Homo sapiens, UniProt Q5SQQ9 86-172, T142I) (Q5SQQ9 86-172 T142I): as the sequence (Q5SQQ9 86-172 K157R) above, with T57I, R72K counted along it
Sequence of HOXA4 (Homo sapiens, UniProt Q00056 201-287, R217L) (Q00056 201-287 R217L): as the sequence (Q00056 201-287) above, with R17L counted along it
Sequence of HOXC9 (Homo sapiens, UniProt P31274 178-260) (P31274 178-260): as the sequence (P31274 178-260 R193K) above, with K16R counted along it
Sequence of HOXB6 (Homo sapiens, UniProt P17509 132-218, K202E) (P17509 132-218 K202E): as the sequence (P17509 132-218) above, with K71E counted along it
Sequence of HOXC9 (Homo sapiens, UniProt P31274 178-260, R222W) (P31274 178-260 R222W): as the sequence (P31274 178-260 R193K) above, with K16R, R45W counted along it
Sequence of VAX1 (Homo sapiens, UniProt Q5SQQ9 86-172) (Q5SQQ9 86-172): as the sequence (Q5SQQ9 86-172 K157R) above, with R72K counted along it
Sequence of CRX (Homo sapiens, UniProt O43186 26-111, R41L) (O43186 26-111 R41L): as the sequence (O43186 26-111) above, with R16L counted along it

With GCCAATTA, the binding signal with VENTX was 12.5 upbm affinity estimate (log intensity, higher = more binding, comparable within an allelic series); with VAX1 [1], 12.8 upbm affinity estimate (log intensity, higher = more binding, comparable within an allelic series); with VAX1 [2], 12.4 upbm affinity estimate (log intensity, higher = more binding, comparable within an allelic series); in the assay with VAX1 [3], 12.6 upbm affinity estimate (log intensity, higher = more binding, comparable within an allelic series).

Turning to AATTAGTA, the binding signal in the assay with HOXB6 [4] was 9.94 upbm affinity estimate (log intensity, higher = more binding, comparable within an allelic series); with HOXB6 [5], 11.3 upbm affinity estimate (log intensity, higher = more binding, comparable within an allelic series).

Consider CAATTAGG, for which the binding signal with VENTX is 12.7 upbm affinity estimate (log intensity, higher = more binding, comparable within an allelic series); in the assay with VAX1 [1], 12.9 upbm affinity estimate (log intensity, higher = more binding, comparable within an allelic series); with VAX1 [2], 12.8 upbm affinity estimate (log intensity, higher = more binding, comparable within an allelic series); with VAX1 [3] it was 12.7 upbm affinity estimate (log intensity, higher = more binding, comparable within an allelic series).

Turning to AATTAACG, in the assay with HOXA4 [6], the binding signal is 12.1 upbm affinity estimate (log intensity, higher = more binding, comparable within an allelic series).

Take CAATTAGA: the binding signal with VAX1 [1] is 12.6 upbm affinity estimate (log intensity, higher = more binding, comparable within an allelic series); with VAX1 [2], 12.2 upbm affinity estimate (log intensity, higher = more binding, comparable within an allelic series); with VAX1 [3] it was 12.3 upbm affinity estimate (log intensity, higher = more binding, comparable within an allelic series).

Take GAGGGGGC: the binding signal was 8.07 upbm affinity estimate (log intensity, higher = more binding, comparable within an allelic series) with CRX [7]; 8.48 upbm affinity estimate (log intensity, higher = more binding, comparable within an allelic series) with HOXB9; 8.05 upbm affinity estimate (log intensity, higher = more binding, comparable within an allelic series) with CRX [8]; 8.14 upbm affinity estimate (log intensity, higher = more binding, comparable within an allelic series) in the assay with CRX [9].

As for CCAATTAG, the binding signal with VENTX was 13.1 upbm affinity estimate (log intensity, higher = more binding, comparable within an allelic series); with VAX1 [1] it was 13.1 upbm affinity estimate (log intensity, higher = more binding, comparable within an allelic series); in the assay with VAX1 [2], 12.6 upbm affinity estimate (log intensity, higher = more binding, comparable within an allelic series); with VAX1 [3], 12.9 upbm affinity estimate (log intensity, higher = more binding, comparable within an allelic series).

ATTAATGC: the binding signal was 11.9 upbm affinity estimate (log intensity, higher = more binding, comparable within an allelic series) in the assay with CRX [7]; 11.7 upbm affinity estimate (log intensity, higher = more binding, comparable within an allelic series) in the assay with CRX [8]; 11 upbm affinity estimate (log intensity, higher = more binding, comparable within an allelic series) in the assay with CRX [9].

As to CAATTACA, the binding signal with HOXB6 [4] is 9.87 upbm affinity estimate (log intensity, higher = more binding, comparable within an allelic series); in the assay with HOXB6 [5], 11.4 upbm affinity estimate (log intensity, higher = more binding, comparable within an allelic series).

Turning to AATTAAGC, in the assay with VAX1 [2], the binding signal was 12.3 upbm affinity estimate (log intensity, higher = more binding, comparable within an allelic series).

For the sequence CCCAGGCG, the binding signal with HOXC9 [10] was 9.48 upbm affinity estimate (log intensity, higher = more binding, comparable within an allelic series); with HOXC9 [11], 9.7 upbm affinity estimate (log intensity, higher = more binding, comparable within an allelic series); with HOXC9 [12] it was 9.62 upbm affinity estimate (log intensity, higher = more binding, comparable within an allelic series); with HOXC9 [13], 9.63 upbm affinity estimate (log intensity, higher = more binding, comparable within an allelic series).

Turning to AATTAAAT, the binding signal in the assay with HOXB9 was 10 upbm affinity estimate (log intensity, higher = more binding, comparable within an allelic series); with HOXC9 [10], 12.5 upbm affinity estimate (log intensity, higher = more binding, comparable within an allelic series); in the assay with HOXC9 [11] it was 12.5 upbm affinity estimate (log intensity, higher = more binding, comparable within an allelic series); in the assay with HOXC9 [12], 12.6 upbm affinity estimate (log intensity, higher = more binding, comparable within an allelic series); in the assay with HOXC9 [13], 11.2 upbm affinity estimate (log intensity, higher = more binding, comparable within an allelic series).

As for GACAATTA, the binding signal was 9.97 upbm affinity estimate (log intensity, higher = more binding, comparable within an allelic series) in the assay with HOXB9; 9.96 upbm affinity estimate (log intensity, higher = more binding, comparable within an allelic series) with HOXB6 [4]; 11.7 upbm affinity estimate (log intensity, higher = more binding, comparable within an allelic series) with HOXB6 [5].

Take GGAGCGCA: the binding signal was 8.88 upbm affinity estimate (log intensity, higher = more binding, comparable within an allelic series) in the assay with SIX6 [14]; 8.96 upbm affinity estimate (log intensity, higher = more binding, comparable within an allelic series) with SIX6 [15]; 8.87 upbm affinity estimate (log intensity, higher = more binding, comparable within an allelic series) with SIX6 [16].

AATTAGCG: the binding signal is 12.3 upbm affinity estimate (log intensity, higher = more binding, comparable within an allelic series) with VENTX; 12.6 upbm affinity estimate (log intensity, higher = more binding, comparable within an allelic series) with VAX1 [1]; 12.4 upbm affinity estimate (log intensity, higher = more binding, comparable within an allelic series) with VAX1 [2]; 12.5 upbm affinity estimate (log intensity, higher = more binding, comparable within an allelic series) with VAX1 [3].

Turning to CCGAGCGG, the binding signal was 9.72 upbm affinity estimate (log intensity, higher = more binding, comparable within an allelic series) with HOXA4 [17]; 9.78 upbm affinity estimate (log intensity, higher = more binding, comparable within an allelic series) in the assay with HOXA4 [6]; 9.77 upbm affinity estimate (log intensity, higher = more binding, comparable within an allelic series) in the assay with HOXA4 [18].

With CCCAATTA, the binding signal with VENTX was 12.4 upbm affinity estimate (log intensity, higher = more binding, comparable within an allelic series); with VAX1 [1], 12.7 upbm affinity estimate (log intensity, higher = more binding, comparable within an allelic series); with VAX1 [2], 12.3 upbm affinity estimate (log intensity, higher = more binding, comparable within an allelic series); with VAX1 [3], 12.6 upbm affinity estimate (log intensity, higher = more binding, comparable within an allelic series).

Consider CAATTACG, for which the binding signal is 10.4 upbm affinity estimate (log intensity, higher = more binding, comparable within an allelic series) with HOXA4 [17]; 11.6 upbm affinity estimate (log intensity, higher = more binding, comparable within an allelic series) with HOXA4 [6]; 13.1 upbm affinity estimate (log intensity, higher = more binding, comparable within an allelic series) with HOXA4 [18]; 12.3 upbm affinity estimate (log intensity, higher = more binding, comparable within an allelic series) in the assay with VAX1 [3].

In the case of AATTAACT, the binding signal with HOXB6 [4] is 9.99 upbm affinity estimate (log intensity, higher = more binding, comparable within an allelic series); with HOXA4 [6], 12.1 upbm affinity estimate (log intensity, higher = more binding, comparable within an allelic series); in the assay with HOXB6 [5] it was 11.6 upbm affinity estimate (log intensity, higher = more binding, comparable within an allelic series).

With AATTAGCC, the binding signal is 12.7 upbm affinity estimate (log intensity, higher = more binding, comparable within an allelic series) with VAX1 [1]; 12.1 upbm affinity estimate (log intensity, higher = more binding, comparable within an allelic series) with VAX1 [2]; 12.1 upbm affinity estimate (log intensity, higher = more binding, comparable within an allelic series) with VAX1 [3].

As to GCGAGCGC, in the assay with HOXB9, the binding signal is 8.46 upbm affinity estimate (log intensity, higher = more binding, comparable within an allelic series).

On to CCCCCAGC, for which the binding signal with VENTX was 8.03 upbm affinity estimate (log intensity, higher = more binding, comparable within an allelic series); with VAX1 [1], 7.08 upbm affinity estimate (log intensity, higher = more binding, comparable within an allelic series); in the assay with VAX1 [2] it was 7.15 upbm affinity estimate (log intensity, higher = more binding, comparable within an allelic series); with VAX1 [3] it was 6.96 upbm affinity estimate (log intensity, higher = more binding, comparable within an allelic series).

Consider CCCGGCTC, for which the binding signal with HOXC9 [10] is 9.4 upbm affinity estimate (log intensity, higher = more binding, comparable within an allelic series); with HOXC9 [11], 9.46 upbm affinity estimate (log intensity, higher = more binding, comparable within an allelic series); with HOXC9 [12] it was 9.4 upbm affinity estimate (log intensity, higher = more binding, comparable within an allelic series); with HOXC9 [13], 9.63 upbm affinity estimate (log intensity, higher = more binding, comparable within an allelic series).

For the sequence CGCGTAGC, the binding signal with SIX6 [14] is 9.02 upbm affinity estimate (log intensity, higher = more binding, comparable within an allelic series); with SIX6 [15] it was 9.02 upbm affinity estimate (log intensity, higher = more binding, comparable within an allelic series); with SIX6 [16] it was 9 upbm affinity estimate (log intensity, higher = more binding, comparable within an allelic series).

In the case of AATAATTG, the binding signal with HOXB9 is 9.89 upbm affinity estimate (log intensity, higher = more binding, comparable within an allelic series).

In the case of ATAATTGC, the binding signal with HOXB9 was 10.2 upbm affinity estimate (log intensity, higher = more binding, comparable within an allelic series); with HOXC9 [10], 12.6 upbm affinity estimate (log intensity, higher = more binding, comparable within an allelic series); with HOXB6 [4] it was 9.97 upbm affinity estimate (log intensity, higher = more binding, comparable within an allelic series); with HOXB6 [5], 12 upbm affinity estimate (log intensity, higher = more binding, comparable within an allelic series).

On to AGGGTCCC, for which the binding signal is 9.9 upbm affinity estimate (log intensity, higher = more binding, comparable within an allelic series) with HOXA4 [17]; 9.79 upbm affinity estimate (log intensity, higher = more binding, comparable within an allelic series) with HOXA4 [6]; 9.74 upbm affinity estimate (log intensity, higher = more binding, comparable within an allelic series) in the assay with HOXA4 [18].

Regarding GCCAGACC, the binding signal with HOXC9 [10] is 9.5 upbm affinity estimate (log intensity, higher = more binding, comparable within an allelic series); with SIX6 [14], 9.01 upbm affinity estimate (log intensity, higher = more binding, comparable within an allelic series); with HOXC9 [11], 9.48 upbm affinity estimate (log intensity, higher = more binding, comparable within an allelic series); with SIX6 [15] it was 9.03 upbm affinity estimate (log intensity, higher = more binding, comparable within an allelic series); in the assay with HOXC9 [12], 9.46 upbm affinity estimate (log intensity, higher = more binding, comparable within an allelic series); with SIX6 [16], 9.02 upbm affinity estimate (log intensity, higher = more binding, comparable within an allelic series). For the same sequence, the binding signal in the assay with HOXC9 [13] is 9.66 upbm affinity estimate (log intensity, higher = more binding, comparable within an allelic series).

Turning to CCGTAGGC, the binding signal was 9.73 upbm affinity estimate (log intensity, higher = more binding, comparable within an allelic series) with HOXC9 [10]; 9.68 upbm affinity estimate (log intensity, higher = more binding, comparable within an allelic series) with HOXC9 [11]; 9.78 upbm affinity estimate (log intensity, higher = more binding, comparable within an allelic series) in the assay with HOXC9 [12]; 9.77 upbm affinity estimate (log intensity, higher = more binding, comparable within an allelic series) with HOXC9 [13].

Values taken from paper PMC11006913.
